# Measured values from ChEMBL document CHEMBL1157539, “Thousands of chemical starting points for antimalarial lead identification” (Nature, 2010).
# What was measured:
# Assay type in all cases: functional
# [1] = tested on: Plasmodium falciparum; test: GSK_TCMDC: Inhibition of Plasmodium falciparum 3D7 in whole red blood cells, using parasite LDH activity as an index of growth. Test compounds present at 2uM
# [2] = tested on: Plasmodium falciparum; test: GSK_TCMDC: Inhibition of Plasmodium falciparum Dd2 in whole red blood cells, using parasite LDH activity as an index of growth. Test compounds present at 2uM
# [3] = tested on: HepG2; test: GSK_TCMDC: Percent inhibition of human HepG2 cell line. Test compounds present at 10uM.
compound,measurement,setting,value
CC1CN(Cc2cccc(-c3ccc(-c4nc5cc(F)ccc5[nH]4)cc3)c2)CC(C)O1.O=C(O)C(F)(F)F (configuration not stated),Inhibition,[1],87%
same,Inhibition,[2],88%
same,Inhibition,[3],45%
CC(=O)Nc1ncc(C(=O)Nc2cccc(-c3ccc(-c4nc5cc(F)ccc5[nH]4)cc3)c2)s1,Inhibition,[1],94%
same,Inhibition,[2],78%
same,Inhibition,[3],18%
CCOc1ccc2c(=NN=Cc3cccc(OC)c3OC)cc(C)[nH]c2c1,Inhibition,[1],100%
same,Inhibition,[2],85%
same,Inhibition,[3],4%
CCCOc1ccc(N2C(N)=NC(N)=NC2(C)C)cc1.Cl,Inhibition,[1],97%
same,Inhibition,[2],2%
same,Inhibition,[3],1%
CN1CCC(N2CCN(Cc3ccc(-c4ccc(-c5nc6ccccc6[nH]5)s4)cc3)CC2)CC1.O=C(O)C(F)(F)F,Inhibition,[1],100%
same,Inhibition,[2],100%
same,Inhibition,[3],62%
c1cncc(-c2cccc(CNc3nccc(Nc4ccc(OCCN5CCOCC5)cc4)n3)c2)c1,Inhibition,[1],93%
same,Inhibition,[2],27%
same,Inhibition,[3],1%
CC(C)(C)SCC(O)Cn1c2ccc(Br)cc2c2cc(Br)ccc21 (configuration not stated),Inhibition,[1],87%
same,Inhibition,[2],79%
same,Inhibition,[3],4%
O=C(/C=C/c1ccc(Cl)c(Cl)c1)NCCCCCN1CCN(C(=O)Nc2cccc(F)c2)CC1,Inhibition,[1],91%
same,Inhibition,[2],1%
same,Inhibition,[3],12%
c1ccc(-c2nc(NC3CCCCC3)cc(C3CC3)n2)nc1,Inhibition,[1],97%
same,Inhibition,[2],76%
same,Inhibition,[3],35%
COc1ccc(CN(C)CCCSc2ccc(NC(=O)c3cccc4c(=O)cc(-c5ccccc5)[nH]c34)cc2)cc1OC,Inhibition,[1],93%
same,Inhibition,[2],94%
same,Inhibition,[3],15%
CCSc1nnc(C2CCCN(CC(=O)Nc3cc(C(F)(F)F)ccc3Cl)C2)n1CC (configuration not stated),Inhibition,[1],99%
same,Inhibition,[2],96%
same,Inhibition,[3],0%
Cc1ccc(NC(=O)N2CCCN(CCCCCNC(=O)/C=C/c3ccc(Cl)c(Cl)c3)CC2)cc1,Inhibition,[1],99%
same,Inhibition,[2],2%
same,Inhibition,[3],12%
Cc1cccc2nc(-c3ccc(-c4cccc(CNCCc5ccncc5)c4)s3)[nH]c12.O=C(O)C(F)(F)F,Inhibition,[1],100%
same,Inhibition,[2],89%
same,Inhibition,[3],11%
N=C(N)NCCN(Cc1ccccc1)c1ccccc1,Inhibition,[1],100%
same,Inhibition,[2],98%
same,Inhibition,[3],8%
c1cncc(CNc2ncc(-c3ccsc3)c(-c3nccs3)n2)c1,Inhibition,[1],81%
same,Inhibition,[2],63%
same,Inhibition,[3],0%
Cc1cc(C(=O)CN2C(=O)NC3(CCOc4ccccc43)C2=O)c(C)n1Cc1ccco1 (configuration not stated),Inhibition,[1],93%
same,Inhibition,[2],42%
same,Inhibition,[3],13%
Fc1ccc(-c2nc(NCc3cccc(C(F)(F)F)c3)nn2-c2cccc(C(F)(F)F)c2)cc1C(F)(F)F,Inhibition,[1],90%
same,Inhibition,[2],58%
same,Inhibition,[3],2%
Cc1cccc(NC(c2cccs2)c2c(NC(=O)c3ccccc3)sc(C)c2C)n1 (configuration not stated),Inhibition,[1],88%
same,Inhibition,[2],80%
same,Inhibition,[3],0%
O=C(Nc1cccc(OC2CCN(Cc3ccsc3)CC2)c1)c1ccc(C(F)(F)F)cc1.O=C(O)C(F)(F)F,Inhibition,[1],98%
same,Inhibition,[2],5%
same,Inhibition,[3],25%
Cc1ccc(CN2CCC(C(=O)Nc3ccc(-c4cc5ccccc5[nH]4)cc3)CC2)o1,Inhibition,[1],92%
same,Inhibition,[2],40%
same,Inhibition,[3],19%
COc1cc(NC(=O)Nc2cccc3ccccc23)c(OC)cc1Cl,Inhibition,[1],97%
same,Inhibition,[2],71%
same,Inhibition,[3],0%
NC(=O)c1cccc(-n2ccc3cc(CNC4Cc5ccccc5C4)ccc32)c1.O=C(O)C(F)(F)F,Inhibition,[1],88%
same,Inhibition,[2],7%
same,Inhibition,[3],17%
COc1ccc2nccc([C@@H](O)CN3CCC(NCc4ccc(OC)c(NC(C)=O)c4)CC3)c2c1,Inhibition,[1],90%
same,Inhibition,[2],0%
same,Inhibition,[3],0%
Cc1cc(N[C@@H](CC(C)C)C(=O)Nc2ccccc2)nc(Nc2ccccc2)n1.O=C(O)C(F)(F)F,Inhibition,[1],99%
same,Inhibition,[2],93%
same,Inhibition,[3],0%
CCCC(=O)c1cnc2c(OCCCc3c[nH]cn3)cccc2c1Nc1c(C)cccc1C,Inhibition,[1],98%
same,Inhibition,[2],14%
same,Inhibition,[3],20%
COc1ccc(Cn2c(Nc3cccc(C(F)(F)F)c3)nc3cc(C(=O)NCCN4CCCC4)ccc32)cc1Cl,Inhibition,[1],97%
same,Inhibition,[2],54%
same,Inhibition,[3],11%
COc1cc2c(cc1OCCN1CCC(N3CCCC3)CC1)N(C(=O)/C=C/c1ccccc1Cl)CC2.Cl,Inhibition,[1],100%
same,Inhibition,[2],68%
same,Inhibition,[3],38%
O=C(NCCc1cccc(F)c1)c1cc(Br)cc(N2CCN(c3ccncc3)CC2)c1.O=C(O)C(F)(F)F,Inhibition,[1],100%
same,Inhibition,[2],86%
same,Inhibition,[3],34%
COc1ccc2nccc([C@@H](O)CN3CCC(NC(=O)C(=Cc4ccc(Cl)cc4Cl)c4ccc(-c5ccccc5)cc4)CC3)c2c1,Inhibition,[1],100%
same,Inhibition,[2],98%
same,Inhibition,[3],1%
